The supplement of paper PMC10037445
Whole data set: some 2,900 compounds, median “IRF Lucia reporter activity, fold change vs agonist alone” near 0.9, cut for the highest 2% near 2.8. The list comes from a sample in which the highest values are over-represented; it also holds similar structures and randomly drawn compounds.

Columns and labels:
RAW-Dual [1] = experiment: IRF Lucia reporter activity, fold change vs agonist alone; higher = enhanced IRF activity; settings: library stock concentration (final ~1000-fold dilution): 10 mM; cytotoxicity flag (confluency mask): not cytotoxic; agonist: MPLA (TLR4) […]
Method in brief: (§1)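 Library stock was pin-tooled at 50 nL into 384-well plates of RAW-Dual macrophages (50,000 cells/well, DMEM), followed 1 h later by a PRR agonist, and the cells were kept at 37 °C, 5% CO2. Supernatant collected after 20 hours was read for IRF by QuantiLuc luminescence and for NF-κB by QuantiBlue absorbance at 620 nm. Reporter activity is fold change over agonist-alone wells, and a well counted as cytotoxic when its IncuCyte confluency was below 70% of agonist controls in both mask sets.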

RAW-Dual [2] = experiment: IRF Lucia reporter activity, fold change vs agonist alone; cytotoxicity flag (confluency mask): not cytotoxic; higher = enhanced IRF activity
Method in brief: as §1

RAW-Dual [3] = experiment: IRF Lucia reporter activity, fold change vs agonist alone; cytotoxicity flag (confluency mask): cytotoxic (confluency <70% of control); higher = enhanced IRF activity
Method in brief: as §1

[4] = agonist: 3'3'-cGAMP (STING) 10 ug/mL

COc1ccc2c(OC3CC4C(=O)NC5(C(=O)NS(=O)(=O)C6CC6)CC5/C=C\CCCCN(C)C(=O)C4C3)cc(-c3nc(C(C)C)cs3)nc2c1C (stereo unspecified)
IRF Lucia reporter activity (RAW-Dual [1]): 1.05

Cc1ccc(/C(=C\CN2CCCC2)c2ccccn2)cc1.Cl.O (library stock concentration (final ~1000-fold dilution): 10 mM)
IRF Lucia reporter activity (RAW-Dual [2]; [4]): 0.877
IRF Lucia reporter activity (RAW-Dual [2]; agonist: LPS (TLR4) 0.1 ug/mL): 0.728

Cc1ccc(/C(=C\CN2CCCC2)c2ccccn2)cc1.Cl.O
IRF Lucia reporter activity (RAW-Dual [1]): 1.09

CC(C)(O)c1cc(Nc2cc(Oc3cn(C4CC4)nc3C3CCOCC3)ccn2)ccn1 (library stock concentration (final ~1000-fold dilution): 10 mM)
IRF Lucia reporter activity (RAW-Dual [2]; [4]): 1.14
IRF Lucia reporter activity (RAW-Dual [2]; agonist: LPS (TLR4) 0.1 ug/mL): 1.53

NC1CCCN(c2c(/C=C3\SC(=O)NC3=O)cccc2-c2ccccc2)C1 (stereo unspecified) (library stock concentration (final ~1000-fold dilution): 10 mM)
IRF Lucia reporter activity (RAW-Dual [2]; [4]): 0.968
IRF Lucia reporter activity (RAW-Dual [2]; agonist: LPS (TLR4) 0.1 ug/mL): 1.16

NC1CCCN(c2c(/C=C3\SC(=O)NC3=O)cccc2-c2ccccc2)C1 (stereo unspecified)
IRF Lucia reporter activity (RAW-Dual [1]): 1.1

CS(=O)(=O)CCNCc1ccc(-c2ccc3ncnc(Nc4ccc(OCc5cccc(F)c5)c(Cl)c4)c3c2)o1.Cc1ccc(S(=O)(=O)O)cc1.Cc1ccc(S(=O)(=O)O)cc1 (library stock concentration (final ~1000-fold dilution): 10 mM)
IRF Lucia reporter activity (RAW-Dual [2]; [4]): 0.264
IRF Lucia reporter activity (RAW-Dual [2]; agonist: LPS (TLR4) 0.1 ug/mL): 3.36

CS(=O)(=O)CCNCc1ccc(-c2ccc3ncnc(Nc4ccc(OCc5cccc(F)c5)c(Cl)c4)c3c2)o1
IRF Lucia reporter activity (RAW-Dual [1]): 1.6

CS(=O)(=O)CCNCc1ccc(-c2ccc3ncnc(Nc4ccc(OCc5cccc(F)c5)c(Cl)c4)c3c2)o1.Cc1ccc(S(=O)(=O)O)cc1.Cc1ccc(S(=O)(=O)O)cc1.O (library stock concentration (final ~1000-fold dilution): 10 mM)
IRF Lucia reporter activity (RAW-Dual [2]; [4]): 0.259
IRF Lucia reporter activity (RAW-Dual [2]; agonist: LPS (TLR4) 0.1 ug/mL): 2.46

CS(=O)(=O)CCNCc1ccc(-c2ccc3ncnc(Nc4ccc(OCc5cccc(F)c5)c(Cl)c4)c3c2)o1 (library stock concentration (final ~1000-fold dilution): 10 mM)
IRF Lucia reporter activity (RAW-Dual [2]; [4]): 0.277
IRF Lucia reporter activity (RAW-Dual [2]; agonist: LPS (TLR4) 0.1 ug/mL): 1.43

CS(=O)(=O)CCNCc1ccc(-c2ccc3ncnc(Nc4ccc(OCc5cccc(F)c5)c(Cl)c4)c3c2)o1.Cc1ccc(S(=O)(=O)O)cc1.Cc1ccc(S(=O)(=O)O)cc1
IRF Lucia reporter activity (RAW-Dual [1]): 1.28

CS(=O)(=O)CCNCc1ccc(-c2ccc3ncnc(Nc4ccc(OCc5cccc(F)c5)c(Cl)c4)c3c2)o1.Cc1ccc(S(=O)(=O)O)cc1.Cc1ccc(S(=O)(=O)O)cc1.O
IRF Lucia reporter activity (RAW-Dual [1]): 1.8

COc1cc(F)c(C(C)C)cc1-c1ccc(C(F)(F)F)cc1CN1C(=O)OC(c2cc(C(F)(F)F)cc(C(F)(F)F)c2)C1C (stereo unspecified) (library stock concentration (final ~1000-fold dilution): 10 mM)
IRF Lucia reporter activity (RAW-Dual [2]; [4]): 1.12
IRF Lucia reporter activity (RAW-Dual [2]; agonist: LPS (TLR4) 0.1 ug/mL): 1.14

COc1cc(F)c(C(C)C)cc1-c1ccc(C(F)(F)F)cc1CN1C(=O)OC(c2cc(C(F)(F)F)cc(C(F)(F)F)c2)C1C (stereo unspecified)
IRF Lucia reporter activity (RAW-Dual [1]): 1.1

CC(C)(O)CNc1nc(Nc2ccnc(C(F)(F)F)c2)nc(-c2cccc(C(F)(F)F)n2)n1 (library stock concentration (final ~1000-fold dilution): 10 mM)
IRF Lucia reporter activity (RAW-Dual [2]; [4]): 1
IRF Lucia reporter activity (RAW-Dual [2]; agonist: LPS (TLR4) 0.1 ug/mL): 1.29

Nc1ncc(-c2ccnc(Nc3ccncc3)n2)c(CC2CC2)n1 (library stock concentration (final ~1000-fold dilution): 10 mM)
IRF Lucia reporter activity (RAW-Dual [3]; [4]): 0.336
IRF Lucia reporter activity (RAW-Dual [3]; agonist: LPS (TLR4) 0.1 ug/mL): 3.92

Cc1ccc(NC(=O)c2ccc(CN3CCN(C)CC3)cc2)cc1Nc1nccc(-c2cccnc2)n1
IRF Lucia reporter activity (RAW-Dual [1]): 1.29

COc1cc(N2CCN(C)CC2)ccc1Nc1nccc(-c2cn(C)c3cnccc23)n1
IRF Lucia reporter activity (RAW-Dual [1]): 0.246

COc1cc(N2CCN(C)CC2)ccc1Nc1nccc(-c2cn(C)c3cnccc23)n1 (library stock concentration (final ~1000-fold dilution): 10 mM)
IRF Lucia reporter activity (RAW-Dual [2]; [4]): 0.0231
IRF Lucia reporter activity (RAW-Dual [2]; agonist: LPS (TLR4) 0.1 ug/mL): 0.154

Cc1nc(N)sc1-c1ccnc(Nc2ccc(N3CCOCC3)cc2)n1
IRF Lucia reporter activity (RAW-Dual [1]): 0.0284

Cc1nc(N)sc1-c1ccnc(Nc2ccc(N3CCOCC3)cc2)n1 (library stock concentration (final ~1000-fold dilution): 10 mM)
IRF Lucia reporter activity (RAW-Dual [2]; [4]): 0.0149
IRF Lucia reporter activity (RAW-Dual [2]; agonist: LPS (TLR4) 0.1 ug/mL): 0.023

Cc1ccc(NC(=O)c2ccc(CN3CCN(C)CC3)cc2)cc1Nc1nccc(-c2cccnc2)n1 (library stock concentration (final ~1000-fold dilution): 10 mM)
IRF Lucia reporter activity (RAW-Dual [2]; [4]): 0.549
IRF Lucia reporter activity (RAW-Dual [2]; agonist: LPS (TLR4) 0.1 ug/mL): 0.944

CC(C)(O)CNc1ncc(-c2ccnc(Nc3ccncc3)n2)c(CC2CC2)n1 (library stock concentration (final ~1000-fold dilution): 10 mM)
IRF Lucia reporter activity (RAW-Dual [2]; [4]): 0.364
IRF Lucia reporter activity (RAW-Dual [2]; agonist: LPS (TLR4) 0.1 ug/mL): 10.3

CC(C)(O)CNc1ncc(-c2ccnc(Nc3ccnc(Cl)c3)n2)c(CC2CC2)n1 (library stock concentration (final ~1000-fold dilution): 10 mM)
IRF Lucia reporter activity (RAW-Dual [2]; [4]): 0.0702
IRF Lucia reporter activity (RAW-Dual [2]; agonist: LPS (TLR4) 0.1 ug/mL): 3.2

Cc1c(NC(=O)OCC2COCCN2)cn2ncnc(Nc3ccc4c(cnn4Cc4cccc(F)c4)c3)c12 (stereo unspecified) (library stock concentration (final ~1000-fold dilution): 10 mM)
IRF Lucia reporter activity (RAW-Dual [2]; [4]): 0.267
IRF Lucia reporter activity (RAW-Dual [2]; agonist: LPS (TLR4) 0.1 ug/mL): 1.28

Cc1c(NC(=O)OCC2COCCN2)cn2ncnc(Nc3ccc4c(cnn4Cc4cccc(F)c4)c3)c12 (stereo unspecified)
IRF Lucia reporter activity (RAW-Dual [1]): 1.3
